Hits are enriched below; roughly 6% of the tested compounds scored in any of these assays.
D1 ag: activates the human D1 dopamine receptor; P21728; HEK293 T-REx D1 cells, calcium flux, agonist mode; activation, % at 2 µM; 360,000 compounds, 1% hits; in the data active = activation above about 30%
Target sequence (P21728 whole entry, looked up): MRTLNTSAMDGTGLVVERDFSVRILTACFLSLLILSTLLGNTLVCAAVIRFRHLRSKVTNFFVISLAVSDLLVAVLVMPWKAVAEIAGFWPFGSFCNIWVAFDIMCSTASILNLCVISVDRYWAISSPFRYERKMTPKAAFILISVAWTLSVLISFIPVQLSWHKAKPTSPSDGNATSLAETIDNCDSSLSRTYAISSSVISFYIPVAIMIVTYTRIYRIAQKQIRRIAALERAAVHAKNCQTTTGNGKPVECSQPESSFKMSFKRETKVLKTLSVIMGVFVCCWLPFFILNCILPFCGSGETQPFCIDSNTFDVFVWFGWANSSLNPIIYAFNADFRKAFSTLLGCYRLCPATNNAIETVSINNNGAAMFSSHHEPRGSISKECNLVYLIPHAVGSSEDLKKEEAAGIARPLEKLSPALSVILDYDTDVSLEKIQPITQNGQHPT
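Agonism was scored from calcium flux recorded over 180 s (1 read/s) after pintool compound addition, following a 10-cycle baseline. Cells were inducible force-coupled HEK293 TREx D1, plated overnight at 30 C and loaded with no-wash calcium dye.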
D1 antag: antagonists of human D1 dopamine receptor. P21728. HEK293 TREx D1 cells, calcium flux, dopamine EC80; active compounds read low. activity change, negative = inhibition, % at 10 µM. 360,000 compounds, 3.2% hits. AID 504652; in the data active = activity change below about -30%
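Compound effects on dopamine-evoked calcium signalling were measured in tetracycline-induced HEK293 Trex D1 cells. Dopamine at EC80 followed a 180 s compound pre-read, and fluorescence was tracked kinetically for 180 s more.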
D1 PAM: human D1 dopamine receptor positive modulation; 360,000 compounds, 0.036% hits; potentiation, % at 10 µM; P21728; HEK293 TREx D1 cells, calcium flux, dopamine EC20 potentiation; in the data active = potentiation above about 30%
D3 antag: D3 dopamine receptor (human) antagonism; P35462; D3R cells, DiscoveRx beta-arrestin luminescence, antagonist mode; active compounds read low; max response, negative = inhibition, %; 360,000 compounds, 2.5% hits; AID 652054; in the data active = max response below about -50%; inconclusive = no clear call, values can overlap the other calls
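Cells expressing the human receptor were seeded at 1500 cells/well, incubated overnight at 37 degrees C in 5% CO2, then exposed to library compounds with dopamine controls for 90 minutes at 37 degrees C before luminescent detection.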
DRD3 agonist: D3 dopamine receptor (human) agonism; 410,000 compounds, 0.58% hits; AID 652048; D3R DiscoveRx beta-arrestin cells, luminescence, 90 min; P35462; max activation, %; in the data active = max activation above about 30%
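Agonist mode: compounds and dopamine controls were applied to plated cells for 90 min at 37 degrees C after an overnight attachment at 1500 cells/well. Luminescent read-out followed 30 - 60 minutes at room temperature with DiscoveRx detection reagent.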
Large screens that a line does not name were inactive.

CCS(=O)(=O)N1CCC(C(=O)NCc2ccc(F)cc2Cl)CC1	none
COc1ccc(/C=C2\CCCC3C2=NN(C(=O)c2scnc2C)C3c2ccc(OC)c(OC)c2)cc1OC (stereo unspecified)	DRD3 agonist 71.6
COc1ccc(Cn2c(SCC(=O)N3CCN(c4ccc(F)cc4)CC3)nc3ccccc32)cc1	none (no result: D3 antag)
CCCCCCSc1nnc2c(n1)OC(C)Nc1ccc(Br)cc1-2 (stereo unspecified)	none (no result: D3 antag)
CN(C)CCCNC(=O)C[C@H]1C[C@H](C(=O)N2CCOCC2)[C@@]2(C)c3[nH]c4cc(-c5ccco5)ccc4c3CCN2C1=O	none (no result: D1 ag, D1 antag, D1 PAM)
COCCCNC(=O)CN1C(=O)c2cccnc2Sc2ccccc21	none (no result: D3 antag)
CSc1ccccc1C(=O)Nc1ccc2c(c1)OCCO2	none
Cc1ccccc1-n1c(CSC(=N)N)nc2ccccc2c1=O	D1 antag -42, D3 antag -72
NC(=O)c1ccc(SCC(=O)NC2CCCCC2)c([N+](=O)[O-])c1	D3 antag -52
Cc1cc(C)c2c(=O)cc(C(=O)Nc3ccc(S(=O)(=O)N(C)Cc4ccccc4)cc3)oc2c1	none (no result: D3 antag)
CC(C)c1ccc(CNCc2ccccc2)cc1	D1 ag 50, D3 antag inconclusive
CCCCn1c(=O)[nH]c(=O)c2c1nc(CN1C(=O)c3ccccc3S1(=O)=O)n2CCC	none
O=C(NCC(O)CO)c1c(I)c(C(=O)NCC(O)CO)c(I)c(N(CCO)C(=O)CO)c1I (stereo unspecified)	none (no result: D1 ag, D1 antag, D1 PAM, D3 antag)
Cc1cc(C)c2c(N)c(C(=O)c3ccc(Cl)cc3)sc2n1	none
O=C(CCn1cccc1)N1CCc2ccccc21	D1 antag -31
O=C(CNC(=O)c1ccccc1F)NNC(=O)c1ccccc1O	D3 antag -59.5
Cc1cccc(NC(=O)c2cc(S(=O)(=O)NCCc3ccccc3)ccc2F)c1C	none (no result: D3 antag)
COc1ccc(-c2nc(N3CCN(S(=O)(=O)c4ccccc4)CC3)c3ccccc3n2)cc1	none (no result: D3 antag, DRD3 agonist)
COc1ccccc1NC(=O)c1cccc(S(=O)(=O)N2CCOCC2)c1	D3 antag -52
COc1cccc(-c2cc(C(=O)Nc3ccc(F)cc3)[nH]n2)c1	none (no result: D3 antag)
CN1CCN(C(=O)C2=C[C@H](c3coc4ccccc4c3=O)C[C@H](OCc3ccc(CO)cc3)O2)CC1	D1 PAM 34.0
O=C(Nc1ccc(OC(F)(F)F)cc1)c1nc2ccccc2nc1N1CCCCC1	none (no result: D3 antag)
N#CCCN1CCN(Cc2cc(-c3ccccc3)ccc2O)CC1	D3 antag -95.6
COc1ccc(/C=C/C(=O)NC(=S)NNC(=O)Cc2cccs2)cc1	none
CCN(c1ccccc1)S(=O)(=O)c1nnc(NC(=O)COc2cccc(C)c2)s1	none (no result: D3 antag)
CC1=CC(C)(C(Cl)(Cl)Cl)C(C)=CC1=NO (stereo unspecified)	D3 antag -55 (no result: D1 ag, D1 antag, D1 PAM)
O=C(CCN1CCN(c2ccccc2)CC1)Nc1cccc(Br)c1	D3 antag -73
CCOC(=O)c1cc(-c2ccc(F)cc2)n(CCC(=O)Nc2cc(OC)cc(OC)c2)c1C	none (no result: D3 antag)
O=c1c2cc(NC(=S)NCCCN3CCC(Cc4ccccc4)CC3)ccc2nc2n1CCCCC2	D1 ag 46, D1 antag -41, D3 antag -94
CCC[C@@H]1C=C(C(=O)OCC)[C@H](c2ccccc2)N1S(=O)(=O)c1ccc(C)cc1	none (no result: D1 ag, D1 antag, D1 PAM)
c1ccc(CCCCN2CCN=C2Nc2ccccc2)cc1	none
COc1ccc(N2CC(NC(=O)/C=C\c3ccccc3)CC2=O)cc1 (stereo unspecified)	none (no result: D1 antag, D3 antag)
COc1cc(S(=O)(=O)N2CCC(C(N)=O)CC2)c(C)cc1C	D3 antag -103.5
O=C(CCCN1CCN(c2ccccc2)CC1)c1ccc(F)cc1	D3 antag -102 (no result: D1 ag, D1 antag, D1 PAM)
O=C(Nc1ccccc1C(=O)N/N=C/c1ccncc1)c1ccccc1	D1 antag -31.8
O=C(O)Cc1sc(N/N=C\c2ccncc2)nc1-c1ccccc1	D1 ag 31
CCn1cc(CN2CCCC(CO)(Cc3ccc(F)cc3)C2)c2ccccc21 (stereo unspecified)	D1 ag 31
Cc1ccc(C(CC(=O)c2ccc(Cl)cc2)C(=O)O)cc1 (stereo unspecified)	none
CNC(=O)c1ccc2c(c1)nnn2C	D1 antag -87
CCCC(=O)Nc1sc(C)c(-c2ccc(C(C)CC)cc2)c1C#N (stereo unspecified)	DRD3 agonist 30 (no result: D1 ag, D1 antag, D1 PAM)
O=C(NCN1CCN(c2ccccc2F)CC1)c1ccccc1	D3 antag inconclusive
CCCn1c(=O)c(C(=O)Nc2ccccc2N)c(O)c2ccccc21	D3 antag inconclusive (no result: D1 ag, D1 antag, D1 PAM)
C=C[C@]1(C)C=C2C(=O)[C@@]3(O)OC(=O)[C@@]4(CCCC(C)(C)[C@H]34)[C@@]2(O)CC1	D3 antag -58 (no result: D1 ag, D1 antag, D1 PAM)

From PubChem
